Laboratory results from the supplement of paper PMC12669032.

What was measured:
Assay in all cases: growth AUC relative to DMSO control (median of replicates) (fraction); higher = more growth (less inhibition), active = hit call of the paper
Conditions in all cases: 20 µM; 24 h;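 active = AUC reduced over 20% with Padj below 0.05 in at least 2 of 3 replicates; inactive = otherwise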
Coprococcus comes = test system: Coprococcus comes
How it was run: (§1)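 Gut bacteria were grown singly in mGAM at 37 °C without oxygen, from OD600 0.05, alongside 20 µM compound in 1% DMSO, and OD600 was read each hour for 24 h. Area under the growth curve was normalised to the median of solvent-only wells per plate, or to row and column medians on the industrial chemical plate. The minimum OD was set to 0 beforehand, and the reported value is the median of three biological replicates grown on separate days.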

Escherichia coli ED1a = test system: Escherichia coli ED1a
How it was run: as §1

Escherichia coli IAI1 = test system: Escherichia coli IAI1
How it was run: as §1

Eubacterium rectale = test system: Eubacterium rectale
How it was run: as §1

[1] = test system: Fusobacterium nucleatum subsp. animalis
How it was run: as §1

Lactobacillus gasseri = test system: Lactobacillus gasseri
How it was run: as §1

Lactobacillus paracasei = test system: Lactobacillus paracasei
How it was run: as §1

Odoribacter splanchnicus = test system: Odoribacter splanchnicus
How it was run: as §1

[2] = test system: Parabacteroides distasonis
How it was run: as §1

Parabacteroides merdae = test system: Parabacteroides merdae
How it was run: as §1

Measured: growth AUC

C[C@@H](Oc1ccc(Oc2nc3ccc(Cl)cc3o2)cc1)C(=O)O
inactive: Coprococcus comes 1.04 | Escherichia coli ED1a 1.01 | Escherichia coli IAI1 1.02 | Eubacterium rectale 1.07 | [1] 1.01 | Lactobacillus gasseri 0.968 | Lactobacillus paracasei 0.983 | Odoribacter splanchnicus 1.09 | [2] 1.03 | Parabacteroides merdae 1.03

Oc1ccccc1-c1ccccc1
inactive: Coprococcus comes 1 | Escherichia coli ED1a 1.02 | Escherichia coli IAI1 1.05 | Eubacterium rectale 0.984 | [1] 0.988 | Lactobacillus gasseri 1.08 | Lactobacillus paracasei 0.923 | Odoribacter splanchnicus 1.03 | [2] 0.976 | Parabacteroides merdae 1.04

CNC(=O)O/N=C(\C)C(C)S(C)(=O)=O (stereo not given)
inactive: Coprococcus comes 1.02 | Escherichia coli ED1a 0.961 | Escherichia coli IAI1 0.979 | Eubacterium rectale 1.03 | [1] 0.972 | Lactobacillus gasseri 0.905 | Lactobacillus paracasei 0.894 | Odoribacter splanchnicus 1.11 | [2] 0.955 | Parabacteroides merdae 0.956

CCOP(=S)(NC(C)CC)Oc1cc(C)ccc1[N+](=O)[O-] (stereo not given)
inactive: Coprococcus comes 0.967 | Escherichia coli ED1a 0.97 | Escherichia coli IAI1 0.964 | Eubacterium rectale 0.919 | [1] 0.865 | Lactobacillus gasseri 0.974 | Lactobacillus paracasei 0.984 | Odoribacter splanchnicus 0.904 | Parabacteroides merdae 0.967
active: [2] 0.733

Cc1ccc(-c2c(Cl)nc(C#N)n2S(=O)(=O)N(C)C)cc1
active: [2] 0.551
inactive: Coprococcus comes 1.03 | Escherichia coli ED1a 0.944 | Escherichia coli IAI1 1.02 | Eubacterium rectale 0.992 | [1] 1.09 | Lactobacillus gasseri 1 | Lactobacillus paracasei 1.03 | Odoribacter splanchnicus 0.989 | Parabacteroides merdae 0.818

Clc1cccc(Cl)c1Cl
inactive: Coprococcus comes 1.01 | Escherichia coli ED1a 0.985 | Escherichia coli IAI1 0.997 | Eubacterium rectale 0.982 | [1] 1 | Lactobacillus gasseri 1.02 | Lactobacillus paracasei 1.03 | Odoribacter splanchnicus 1 | [2] 1 | Parabacteroides merdae 1.01

O=C(Cc1ccccc1)N/C(=N\OCC1CC1)c1c(C(F)(F)F)ccc(F)c1F
active: [2] 0.612
inactive: Coprococcus comes 1.01 | Escherichia coli ED1a 0.983 | Escherichia coli IAI1 0.972 | Eubacterium rectale 1.03 | [1] 0.937 | Lactobacillus gasseri 0.842 | Lactobacillus paracasei 0.946 | Odoribacter splanchnicus 0.911 | Parabacteroides merdae 0.877

CC(C)=CC1C(C(=O)OCN2C(=O)C3=C(CCCC3)C2=O)C1(C)C (stereo not given)
inactive: Coprococcus comes 0.953 | Escherichia coli ED1a 0.995 | Escherichia coli IAI1 0.97 | Eubacterium rectale 0.938 | [1] 0.85 | Lactobacillus gasseri 0.993 | Lactobacillus paracasei 0.918 | Odoribacter splanchnicus 0.963 | [2] 0.935 | Parabacteroides merdae 0.972

COP(=S)(OC)SCn1nnc2ccccc2c1=O
inactive: Coprococcus comes 0.997 | Escherichia coli ED1a 0.957 | Escherichia coli IAI1 0.968 | Eubacterium rectale 1.07 | [1] 0.916 | Lactobacillus gasseri 0.929 | Lactobacillus paracasei 0.968 | Odoribacter splanchnicus 0.902 | [2] 0.787 | Parabacteroides merdae 0.944

CNC(=O)O/N=C/C(C)(C)S(C)(=O)=O
inactive: Coprococcus comes 0.98 | Escherichia coli ED1a 1.03 | Escherichia coli IAI1 1.03 | Eubacterium rectale 0.939 | [1] 0.97 | Lactobacillus gasseri 1.05 | Lactobacillus paracasei 1 | Odoribacter splanchnicus 0.964 | [2] 1.04 | Parabacteroides merdae 0.977

CCOP(=S)(OCC)Oc1ccc(S(C)=O)cc1 (stereo not given)
inactive: Coprococcus comes 1 | Escherichia coli ED1a 1 | Escherichia coli IAI1 1.01 | Eubacterium rectale 0.878 | [1] 0.998 | Lactobacillus gasseri 1.07 | Lactobacillus paracasei 1 | Odoribacter splanchnicus 0.977 | [2] 1 | Parabacteroides merdae 1

CON(C)C(=O)Nc1ccc(Cl)c(Cl)c1
inactive: Coprococcus comes 1 | Escherichia coli ED1a 1.02 | Escherichia coli IAI1 0.977 | Eubacterium rectale 0.95 | [1] 0.936 | Lactobacillus gasseri 1.01 | Lactobacillus paracasei 0.996 | Odoribacter splanchnicus 0.981 | [2] 1.01 | Parabacteroides merdae 1

Nc1c(Cl)c(Cl)c(Cl)c(Cl)c1Cl
inactive: Coprococcus comes 0.958 | Escherichia coli ED1a 0.986 | Escherichia coli IAI1 0.95 | Eubacterium rectale 1.01 | [1] 0.983 | Lactobacillus gasseri 0.972 | Lactobacillus paracasei 0.869 | Odoribacter splanchnicus 0.993 | [2] 1.04 | Parabacteroides merdae 0.971

CCOP(=O)(NC(C)C)Oc1ccc(S(C)=O)c(C)c1 (stereo not given)
inactive: Coprococcus comes 1.04 | Escherichia coli ED1a 1.03 | Escherichia coli IAI1 1.04 | Eubacterium rectale 1.05 | [1] 1.09 | Lactobacillus gasseri 1.07 | Lactobacillus paracasei 0.975 | Odoribacter splanchnicus 1.01 | [2] 1.13 | Parabacteroides merdae 1.05
